Data from PubChem BioAssay AID588832 (Broad Institute, 2011).
In all, about 8,000 compounds went through this assay and fewer than 10 were called active. How the calls were made is not given here. These entries were drawn from the full list.

tested on: hedgehog, isoform A (Drosophila melanogaster); assay: Hh protein inhibition, biochemical readout – plate reader, single concentration, primary screen (AID 588832); conditions: Biochemical plate reader assay, at 30.3 µM, stronger effect = higher value;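 further: 0% = neutral control wells and 100% = positive control wells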

Row | Compound | inhibition
1 | CC(C)COC(=O)C1C2C=CC3(CN(C4CCCC4)C(=O)C13)O2 (stereo not given) | 8.33% (inactive)
2 | Cc1cc2c(cc1S(=O)(=O)N1CCCCC1)OCC(=O)N2 | 10.9% (inactive)
3 | COc1ccc(NC(=O)c2cc(CC(C)C)on2)cc1OC | 8.45% (inactive)
4 | CC(C)[C@H](NC(=O)[C@@H]1Cc2c([nH]c3ccccc23)C2c3ccccc3C(=O)N21)C(=O)N1CCC[C@H]1C(=O)O (stereo not given in full) | 5.17% (inactive)
5 | CCCNC(=O)C1=C(C)C(=O)OC12CCC(C)CC2 (stereo not given) | 9.55% (inactive)
6 | Cc1c(S(=O)(=O)Nc2cccc(Cl)c2)c(=O)n(C)c(=O)n1C | 0.909% (inactive)
7 | O=C(Cn1cc2c(n1)CCCC2)NCCCN1CCN(Cc2ccccc2)CC1 | 4.17% (inactive)
8 | C/C=C/c1cc(OC)c2c(c1)[C@H](C)[C@@H](c1ccc(O)c(OC)c1)O2 | 0% (inactive)
9 | CCOc1ccc(NC(c2ccccn2)c2oc(CO)cc(=O)c2O)cc1 (stereo not given) | 1.85% (inactive)
10 | Cc1ccc(CNC(=O)[C@@H](NC(=O)C2CCN(C(=O)[C@@H]3CCCN3)CC2)C(C)C)cc1 | 8.17% (inactive)
11 | Cc1cc(Nc2cccc(F)c2)n2nc(C)nc2n1 | -2.57% (inactive)
12 | CCn1c(C(=O)N2CCC(C(=O)NCc3ccc4c(c3)OCO4)CC2)cc2sccc21 | 8.81% (inactive)
13 | COc1ccccc1NS(=O)(=O)c1cc2c(cc1C)NC(=O)CO2 | 9.62% (inactive)
14 | CC(=O)c1ccc(NC(=O)CCS(=O)(=O)c2ccc3c(c2)n(C)c(=O)c(=O)n3C)cc1 | 1.81% (inactive)
15 | Cn1cc(S(=O)(=O)N2CCc3ccccc32)cc1C(=O)NC1CCCCC1 | 10.2% (inactive)
16 | COc1ccc(C(=O)NCc2ccc3c(c2)cc(C)n3C)cc1 | 5.23% (inactive)
17 | Cn1cccc1Cc1nnc(SCC(=O)Nc2ccccc2F)n1-c1ccc(F)cc1 | 8.33% (inactive)
18 | CCSc1nnc2c(n1)OC(c1ccc(C(=O)O)cc1)N(C(C)=O)c1ccccc1-2 (stereo not given) | 0.848% (inactive)
19 | O=c1ccc2cc(S(=O)(=O)N3CCN(c4ccccc4F)CC3)ccc2[nH]1 | -3.85% (inactive)
20 | Cc1ccc(Cl)cc1N1CCN(C(=O)COc2ccc(S(=O)(=O)NC(C)C)cc2)CC1 | 7.28% (inactive)
21 | CCOC(=O)N1CCN(C(=O)c2ccc3c(c2)N(Cc2ccc(F)cc2)CCS3)CC1 | 3.51% (inactive)
22 | COCCn1c(SCC(=O)N2CCCc3ccccc32)nc2c(c1=O)SC(C)C2 (stereo not given) | 5.36% (inactive)

Row | Compound | inhibition
23 | C=CCn1cc(C(=O)NCCCOC)c(=O)c2cc(S(=O)(=O)N3CCC(C)CC3)ccc21 | 25% (inactive)
24 | Cn1cccc1Cc1nnc(SCC(=O)Nc2ccc(F)cc2)n1CCc1ccccc1 | 17.4% (inactive)
25 | O=C(C1COc2ccccc2O1)N1CCn2c(nc3ccccc32)C1 (stereo not given) | 4.17% (inactive)
26 | COc1ccc(NC(=O)c2cc(S(=O)(=O)N3CCc4ccccc43)cn2C)cc1 | -3.51% (inactive)
27 | Cc1ccc(-c2nc(CS(=O)CC(=O)NCCCN3CC(C)CC(C)C3)c(C)o2)cc1 (stereo not given) | 3.85% (inactive)
28 | Cc1ccc2c(c1)N(CC(=O)NC1CCCC1)C(=O)c1cccnc1O2 | 16.7% (inactive)
29 | COC(=O)C(N)CCCCN (stereo not given) | 3.45% (inactive)
30 | CC1(C2CCC3(C)OC3C2)CO1 (stereo not given) | 7.18% (inactive)
31 | COc1ccc(CNC(=O)COc2cc3c(c4oc(=O)cc(C)c24)CCC(C)(C)O3)cc1OC | 5.12% (inactive)
32 | COc1cc(-c2cc(=O)c3c(O)c(OC)c(OC)c(OC)c3o2)cc(OC)c1OC | 3.45% (inactive)
33 | Cc1cc(C)cc(N2CC(c3nc4ccccc4n3C)CC2=O)c1 (stereo not given) | 5.06% (inactive)
34 | COc1ccc(-c2cc(=O)oc3cc(OC(C)C(=O)NCc4ccccn4)ccc23)cc1 (stereo not given) | 7.02% (inactive)
35 | COc1ccc(CNS(=O)(=O)c2cc3c(cc2Cl)NC(=O)CO3)cc1 | 7.24% (inactive)
36 | CCCCCCc1cc2cc(/C(N)=N/NC(=O)c3ccncc3)c(=O)oc2cc1O | 10.7% (inactive)
37 | COc1ccc(-c2nc(C(=O)NCCCN3CCOCC3)cc3c2[nH]c2ccccc23)cc1OC | 1.72% (inactive)
38 | Cc1cc(NC(=O)c2noc3c2CCc2ccccc2-3)n(-c2ccccc2)n1 | 3.64% (inactive)
39 | COc1ccc(S(=O)(=O)NCc2ccc3c(c2)cc(C)n3C)cc1 | 62.3% (active)
40 | CCOc1ccc(C(=O)c2cnc3ccccc3c2N2CCN(CC)CC2)cc1 | 20% (inactive)
41 | Cc1cc(Cl)cc2sc(NC(=O)c3ccco3)nc12 | 3.57% (inactive)
42 | COc1ccc(-c2cc(=O)oc3c(C)c(OC(C)C(=O)NCc4ccccn4)ccc23)cc1 (stereo not given) | 4.89% (inactive)
43 | CCCc1cc(=O)oc2cc(OC(C)C(=O)NCC3CCC(C(=O)O)CC3)c(Cl)cc12 (stereo not given) | 7.18% (inactive)
44 | O=C(O)c1cccc(N2C(=O)C3CC=C(Cl)CC3C2=O)c1 (stereo not given) | 14.9% (inactive)

Row | Compound | inhibition
45 | Cn1c(Cn2c(=O)sc3ccccc32)nnc1SCC(=O)Nc1cccc(Cl)c1 | 11.1% (inactive)
46 | Cc1cc(Nc2ccc(C(C)C)cc2)n2ncnc2n1 | 6.72% (inactive)
47 | CCOc1ccc(NC(=O)CS(=O)(=O)c2cn(C)c3ccccc23)cc1 | 7.96% (inactive)
48 | Cc1ccc(S(=O)(=O)NCc2ccc3[nH]c(C)cc3c2)cc1 | 3.57% (inactive)
49 | COCCNC(=O)CS(=O)Cc1nc(-c2ccc(Cl)cc2)oc1C (stereo not given) | -2.73% (inactive)
50 | O=C(c1cnn(-c2ccccc2)c1-n1cccc1)N1CCN(C2CCCCC2)CC1 | 9.55% (inactive)
51 | CC1C(=O)Nc2ccc(S(=O)(=O)N3CCN(c4cccc(Cl)c4)CC3)cc2NC1=O (stereo not given) | 7.02% (inactive)
52 | O=C(O)C(c1ccccc1)c1ccccc1 | 8.45% (inactive)
53 | Cc1cccc(N2CCN(C(=O)CCC(=O)N3CC(C)Oc4ccc(C)cc43)CC2C)c1 (stereo not given) | 5.06% (inactive)
54 | CC(=O)Oc1cc(O)c2c(=O)c(OC(C)=O)c(-c3ccc(OC(C)=O)c(OC(C)=O)c3)oc2c1 | 19.3% (inactive)
55 | Cc1cccc(C(=O)N2CCN(Cc3ccc4c(c3)OCO4)CC2)c1 | 5.77% (inactive)
56 | COc1ccccc1C1C(C(N)=O)=C(C)Nc2nc(-c3ccc(Cl)cc3)nn21 (stereo not given) | 19.2% (inactive)
57 | CC(=O)c1ccc(N2CCN(C(=O)c3ccc(NC4=NC5CS(=O)(=O)CC5S4)cc3)CC2)cc1 (stereo not given) | 3.39% (inactive)
58 | COC(=O)C1=C(C)n2cnnc2NC1c1ccc(Cl)cc1 (stereo not given) | 15% (inactive)
59 | Nc1nonc1-n1nnc(C(=O)N/N=C/c2ccc(O)cc2)c1CN1CCCCCC1 | -1.79% (inactive)
60 | O=C(COC(=O)C1CC(=O)N(C2CCCCC2)C1)c1ccc(F)cc1 (stereo not given) | 15% (inactive)
61 | COc1cccc(CNC(=O)COc2cc3c(c4oc(=O)cc(C)c24)CCC(C)(C)O3)c1 | -8.44% (inactive)
62 | CCC1=Nc2cc(C(=O)O)ccc2Sc2ccccc21 | 1.79% (inactive)
63 | O=c1c2nnn(-c3ccccc3)c2ncn1C/C=C/c1ccccc1 | 6.96% (inactive)
64 | O=C(COc1ccc2c(c1)oc(=O)c1ccccc12)N[C@@H](Cc1ccccc1)C(=O)O | 0% (inactive)
65 | CC1CCN(Cc2ccc(NC(=O)C3CCN(c4nnc(-n5cccc5)s4)CC3)cc2)CC1 | 1.99% (inactive)
66 | CCCc1cc(C(=O)NCC(C)C)no1 | 5.23% (inactive)

Row | Compound | inhibition
67 | COC(=O)C1=C(C)Nc2ccc(C)cc2S1 | 0% (inactive)
68 | CN(C)C(=O)c1nnc(Cc2ccc(Cl)cc2)o1 | 12.9% (inactive)
69 | COc1ccc(-c2cn3c(C)c(C(=O)Nc4ccncc4)sc3n2)cc1 | 9.74% (inactive)
70 | Cc1cccc(-n2c(CNC(=O)c3ccccc3)nnc2SCC(=O)Nc2nccs2)c1 | 12.5% (inactive)
71 | CC(C)OC(=O)c1nnc(Cc2ccc(Cl)cc2)o1 | 20% (inactive)
72 | COc1c2c(c(C)c3c1C(=O)OC3)O[C@@]1(C)CC[C@@]3(O)C(C)(C)OC(=O)CC[C@]3(C)[C@H]1C2 | -1.82% (inactive)
73 | Cn1c(=O)cc(N2CCc3ccccc32)[nH]c1=O | 1.79% (inactive)
74 | Cc1[nH]c2ccccc2c1SCC(=O)N1CCCc2ccccc21 | 1.79% (inactive)
75 | CCOC(=O)c1c(C)c(-c2ccccc2)n(CC(=O)N2CCCC2)c1C | 0.909% (inactive)
76 | Cc1cc(NS(=O)(=O)c2ccc(NC(=O)c3cnc4scc(C)n4c3=O)cc2)nc(C)n1 | 6.2% (inactive)
77 | CCOC(=O)Cn1c(=O)n(Cc2ccco2)c(=O)c2ccc(C(=O)NC3CCCC3)cc21 | -13% (inactive)
78 | COc1c(O)c(O)c2oc(-c3ccccc3)cc(=O)c2c1OC | 6.79% (inactive)
79 | CCOc1ccc(C2C(C(=O)Nc3ccc(F)cc3)=C(C)Nc3nc(CCCO)nn32)cc1 (stereo not given) | 10% (inactive)
80 | O=C(Cn1ncc2c1-c1ccccc1OC2)Nc1ccc(S(=O)(=O)N2CCCCC2)cc1 | 6.96% (inactive)
81 | Clc1ccccc1C1CC(c2ccccc2)Nc2ncnn21 (stereo not given) | 8.33% (inactive)
82 | CC(C)(O)CCCC(C)(O)c1ccc(C(=O)O)cc1O (stereo not given) | 6.9% (inactive)
83 | Cc1ccc(NC(=O)C2CCCN(S(=O)(=O)c3ccc4[nH]c(=O)ccc4c3)C2)cc1C (stereo not given) | 0% (inactive)
84 | O=C(Nc1ccccc1Cl)c1ccc2c(c1)N(Cc1ccc(F)cc1)C(=O)CS2=O (stereo not given) | 15% (inactive)
85 | COC(=O)C1(Cc2ccc(O)c(CC3OC3(C)C)c2)OC(=O)C(O)=C1c1ccc(O)cc1 (stereo not given) | 6.79% (inactive)
